# Reference: PubChem BioAssay
# Results filed as inconclusive are left out. Calls of active or inactive are those of the source.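 How the source made its calls, unless noted: active means luciferase signal above three times the same-plate solvent-only control wells; inactive means the rest.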
# Tests used:
# [1] = biological target: Mitogen-activated protein kinase 7 (Homo sapiens) (UniProt Q13164); test: ERK5 transactivation activators in reporter cells, primary screen, cell-based, HTS (AID 1508626); conditions: HeLa Gal4-ERK5 transactivation, 18 h, at 5 µM, stronger effect = higher value;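 further: luciferase driven by Gal4-ERK5 fusion binding five Gal4 sites before minimal TATA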
# [2] = growth inhibition of DIPG glioma cells, dose response, cell-based, SU-DIPG-IV, MIPE4.0, CellTiter-Glo, qHTS (AID 1347063; cut-off not given, nearly all actives have AC50 up to about 30 µM;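 further: compound exposure lasted 48 hours before the viability readout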); conditions: SU-DIPG-IV viability, CellTiter-Glo ATP luminescence
# [3] = growth inhibition of DIPG glioma cells, dose response, cell-based, SU-DIPG-XIII, MIPE5.0, CellTiter-Glo, qHTS (AID 1347064; cut-off not given, nearly all actives have AC50 up to about 23 µM); conditions: SU-DIPG-XIII viability, CellTiter-Glo ATP luminescence
# [4] = viability loss in pontine glioma line – cell-based, SU-DIPG-XXV, MIPE5.0, CellTiter-Glo, qHTS, dose response (AID 1347065; cut-off not given, nearly all actives have AC50 up to about 26 µM;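 further: cells exposed to compound for 48 hours before ATP readout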); conditions: CellTiter-Glo ATP luminescence
# [5] = SU-DIPG-VI glioma cell viability, MIPE4.0 library, CellTiter-Glo luminescence, qHTS (AID 1347066; cut-off not given, nearly all actives have AC50 up to about 30 µM;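 further: cells exposed to compound for 48 hours before readout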); conditions: CellTiter-Glo ATP luminescence
# [6] = JHH-DIPG-1 glioma cell viability, MIPE5.0 library, CellTiter-Glo luminescence, qHTS (AID 1347067; cut-off not given, nearly all actives have AC50 up to about 26 µM;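 further: cells exposed to compound for 48 hours before readout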); conditions: JHH-DIPG-1 glioma viability, CellTiter-Glo ATP luminescence
# [7] = hESC survival regulators, cell-based (AID 493140; call rule not given here;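 further: cells exposed to compounds for four days before counting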); conditions: human embryonic stem cell survival screen; stronger effect = higher value
# [8] = LFS_MB_P medulloblastoma growth inhibition, cell-based, chromothripsis tumors, cisplatin or BGB combos (AID 1671449; in the data active means inhibition above about 80%;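 further: cells exposed for 96 hours; 0% = vehicle DMSO and 100% = killing by high DMSO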); conditions: LFS_MB_P medulloblastoma cells
# [9] = HDN33 neuroblastoma growth inhibition, cell-based, chromothripsis tumors, cisplatin or BGB combos (AID 1671450; in the data active means inhibition above about 80%;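 further: cells exposed to compound for four days; 0% = vehicle DMSO and 100% = cell killing by high DMSO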); conditions: HDN33 neuroblastoma cells, stronger effect = higher value
# [10] = ICB984 medulloblastoma cell growth inhibition, synergistic combos for chromothripsis tumors, cisplatin or BGB combos (AID 1671451; call rule not given here;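 further: cells exposed for 96 hours before readout; 0% = vehicle DMSO and 100% = killing by high DMSO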); conditions: ICB984 medulloblastoma cells, drug combinations, stronger effect = higher value
# [11] = HTB85 osteosarcoma cell growth inhibition, synergistic combos for chromothripsis tumors, BGB or cisplatin IC20 combos (AID 1671453; in the data active means inhibition above about 80%;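 further: cells exposed for 96 hours before readout; 0% = vehicle DMSO and 100% = high DMSO killing control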); conditions: HTB85 osteosarcoma cells, drug combinations, stronger effect = higher value
# [12] = MDA-MB-436 breast carcinoma cell growth inhibition, synergistic combos for chromothripsis tumors, BGB or cisplatin combos (AID 1671458; call rule not given here;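 further: cells exposed for 96 hours; 0% = vehicle DMSO and 100% = killing by high DMSO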); conditions: MDA-MB-436 breast carcinoma growth inhibition, drug combinations, stronger effect = higher value
# [13] = growth inhibition of BT084 medulloblastoma cells, cell-based, ICGC_MB145, cisplatin and BGB IC40 combos (AID 1671461; in the data active means inhibition above about 80%;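 further: cells exposed to drugs for 96 hours; 0% = vehicle DMSO and 100% = high DMSO full killing control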); conditions: drug combinations, stronger effect = higher value
# [14] = growth inhibition of RCMB18 medulloblastoma cells, cell-based, cisplatin and BGB IC40 combos (AID 1671462; in the data active means inhibition above about 80%;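 further: cells exposed to compound for four days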); conditions: stronger effect = higher value
# [15] = growth inhibition of CRL1545 osteosarcoma cells, cell-based, cisplatin and BGB IC20 combos (AID 1671464; in the data active means inhibition above about 80%;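 further: cells exposed to compound for 96 hours before readout; 0% = vehicle DMSO and 100% = high DMSO killing control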); conditions: stronger effect = higher value
# [16] = measured here: with BGB IC20 combination, at 0.5 µM
# [17] = measured here: with cisplatin IC20 combination, at 0.5 µM
# Chain of Mitogen-activated protein kinase 7 (Homo sapiens) (Q13164 whole entry, looked up, the tested form may be a part): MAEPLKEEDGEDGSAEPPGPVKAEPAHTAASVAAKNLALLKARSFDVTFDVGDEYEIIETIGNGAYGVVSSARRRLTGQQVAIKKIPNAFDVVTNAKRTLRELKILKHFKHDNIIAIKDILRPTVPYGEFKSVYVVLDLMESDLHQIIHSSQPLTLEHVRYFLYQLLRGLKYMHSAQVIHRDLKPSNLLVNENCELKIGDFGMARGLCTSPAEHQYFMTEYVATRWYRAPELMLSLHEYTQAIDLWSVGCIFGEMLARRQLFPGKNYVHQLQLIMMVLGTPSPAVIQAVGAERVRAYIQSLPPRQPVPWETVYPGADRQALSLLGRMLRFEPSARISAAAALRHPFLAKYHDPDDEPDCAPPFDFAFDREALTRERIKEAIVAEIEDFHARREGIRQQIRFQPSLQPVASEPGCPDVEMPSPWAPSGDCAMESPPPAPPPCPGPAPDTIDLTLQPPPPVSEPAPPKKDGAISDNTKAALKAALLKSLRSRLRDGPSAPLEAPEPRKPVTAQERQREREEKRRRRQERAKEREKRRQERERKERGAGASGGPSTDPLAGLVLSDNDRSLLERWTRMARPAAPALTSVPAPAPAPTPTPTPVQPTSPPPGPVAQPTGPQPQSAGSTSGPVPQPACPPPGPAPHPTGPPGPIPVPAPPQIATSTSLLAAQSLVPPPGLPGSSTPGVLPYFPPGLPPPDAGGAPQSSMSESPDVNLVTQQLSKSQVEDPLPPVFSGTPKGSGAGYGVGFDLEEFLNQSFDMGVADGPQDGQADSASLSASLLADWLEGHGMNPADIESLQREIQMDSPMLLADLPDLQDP
smiles,measurement,setting,value
CCCCCCCCCCOc1cc2c(=O)c(C(=O)OCC)c[nH]c2cc1OCC,luciferase signal,[1],44 AU (inactive)
O=C1c2ccccc2C(=O)C1c1ccc(Br)cc1,luciferase signal,[1],56 AU (inactive)
CC1(C)[C@@H]2CC[C@@]1(C)C(=O)C2,luciferase signal,[1],52 AU (inactive)
CC[C@@H](CO)NCCN[C@@H](CC)CO,luciferase signal,[1],40 AU (inactive)
CCOCC(O)COc1ccc(NC(=O)CC[S+](C)C)cc1 (stereo not drawn),outcome,[2],inactive
same,outcome,[3],inactive
same,outcome,[4],inactive
same,outcome,[5],inactive
same,outcome,[6],inactive
CC(O)Cn1cnc2c1c(=O)n(C)c(=O)n2C (stereo not drawn),survival,[7],7 (inactive)
same,luciferase signal,[1],104 AU (inactive)
NC(=O)c1cc[n+](CC2=C(C(=O)[O-])N3C(=O)[C@@H](NC(=O)Cc4cccs4)[C@H]3SC2)cc1,survival,[7],16 (inactive)
Nc1ncn([C@H]2C[C@H](O)[C@@H](CO)O2)c(=O)n1,outcome,[2],inactive
same,outcome,[3],inactive
same,outcome,[5],inactive
same,outcome,[6],inactive
same,inhibition,"[8]; at 0.5 µM, stronger effect = higher value",6.06% (inactive)
same,inhibition,"[8]; measured here: combination with BGB IC20, at 0.005 µM",-1.4%
same,inhibition,"[8]; measured here: combination with BGB IC40, at 0.005 µM",-3.75%
same,inhibition,"[8]; measured here: combination with BGB IC40, at 0.05 µM",-40.3%
same,inhibition,"[8]; measured here: combination with cisplatin, at 0.5 µM, stronger effect = higher value",19.6%
same,inhibition,"[8]; measured here: combination with cisplatin, at 5 µM, stronger effect = higher value",18%
same,inhibition,"[9]; BGB combo, at 5 µM",50.3%
same,inhibition,[9]; at 0.5 µM,24.3% (inactive)
same,inhibition,"[9]; cisplatin combo, at 5 µM",54.4%
same,inhibition,[9]; [16],30.2%
same,inhibition,[9]; [17],11.6%
same,inhibition,"[9]; single agent, at 5 µM",52.1%
same,inhibition,"[10]; BGB IC20 combo, at 0.005 µM",-3.18%
same,inhibition,"[10]; BGB IC40 combo, at 0.005 µM",-34%
same,inhibition,"[10]; BGB IC40 combo, at 0.05 µM",-19.3%
same,inhibition,[10]; at 0.5 µM,-18% (inactive)
same,inhibition,"[10]; cisplatin combo, at 0.05 µM",-23.6%
same,inhibition,"[10]; cisplatin combo, at 0.5 µM",-14.1%
same,inhibition,"[10]; cisplatin combo, at 5 µM",-50.9%
same,inhibition,"[10]; measured here: 5 uM single agent, at 5 µM",-6.92%
same,inhibition,[11]; at 0.5 µM,3.38% (inactive)
same,inhibition,"[11]; measured here: with BGB IC20, at 0.5 µM",2.59%
same,inhibition,"[11]; measured here: with BGB IC20, at 5 µM",19.3%
same,inhibition,"[11]; measured here: with cisplatin IC20, at 0.5 µM",-6.21%
same,inhibition,"[11]; measured here: with cisplatin IC20, at 5 µM",27.4%
same,inhibition,"[11]; single agent, at 5 µM",40.2%
same,inhibition,[12]; at 0.5 µM,17.4% (inactive)
same,inhibition,"[12]; measured here: BGB combination, at 0.5 µM",28.5%
same,inhibition,"[12]; measured here: BGB combination, at 5 µM",26.2%
same,inhibition,"[12]; measured here: cisplatin combination, at 0.5 µM",6.25%
same,inhibition,"[12]; measured here: cisplatin combination, at 5 µM",4.64%
same,inhibition,[13]; at 0.5 µM,-3.99% (inactive)
same,inhibition,"[13]; cisplatin combination, at 0.5 µM",-10.2%
same,inhibition,"[13]; cisplatin combination, at 5 µM",16.2%
same,inhibition,"[13]; measured here: BGB IC40 combination 0.05 uM, at 0.05 µM",-0.777%
same,inhibition,"[13]; single agent, at 5 µM",-11.6%
same,inhibition,[14]; at 0.5 µM,-2.53% (inactive)
same,inhibition,"[14]; cisplatin combo, at 5 µM",-31%
same,inhibition,"[14]; measured here: BGB IC40 combination, at 0.05 µM",7.83%
same,inhibition,"[14]; measured here: combination with cisplatin, at 0.5 µM",-5.57%
same,inhibition,"[14]; single agent, at 5 µM",7.32%
same,inhibition,[15]; at 0.5 µM,-20.4% (inactive)
same,inhibition,[15]; [16],-0.059%
same,inhibition,[15]; [17],-32.7%
same,inhibition,"[15]; single agent, at 0.05 µM",-13.4%
same,inhibition,"[15]; single agent, at 5 µM",5.37%
O=C(OOC(=O)c1ccccc1)c1ccccc1,luciferase signal,[1],104 AU (inactive)
